# Pyk2 oligo antag = blocks oligomerization of human Pyk2 in cells. Q293 cells, Pyk2 FERM NanoBiT luminescence; active compounds read low. 0.83% of 99,000 active. AID 1347419. z-score (the deposit names both 25 µM and 10 µM);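 active = Z-score of -3 or lower, scaled per plate to the spread of control and sample wells; inactive = z-score above -3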;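 note: negative z-score means lost luminescence so less FERM oligomerization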
# D1 allo mod = allosteric modulators of human D1 dopamine receptor. P21728. HEK293 D1, CRE-luciferase, dopamine EC30 potentiation; actives deviate in either direction. 5.9% of 58,000 active. B-score at 10 µM. AID 641;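 active = luminescence count or its row- and column-corrected plate score outside the 99.7% band of the plate's sample wells, on either side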
# FAK blocker = inhibitors of human focal adhesion kinase. 0.84% of 97,000 active. biochemical FAK kinase activity assay. inhibition, %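 (tested at 7 µM)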; in the data active = inhibition above about 19%
# CD11b adhes enh = increases human CD11b/CD18 adhesion to fibrinogen. P05107+P11215. K562 CD11b/CD18 adhesion to fibrinogen, ATPlite luminescence. activation, % at 10 µM. 0.07% of 93,000 active. AID 1499;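 active = 10 µM primary screen giving 50% or more activity, confirmed by 40% or more on retest at that dose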
# Target sequence (P05107 whole entry, looked up, other chains not shown): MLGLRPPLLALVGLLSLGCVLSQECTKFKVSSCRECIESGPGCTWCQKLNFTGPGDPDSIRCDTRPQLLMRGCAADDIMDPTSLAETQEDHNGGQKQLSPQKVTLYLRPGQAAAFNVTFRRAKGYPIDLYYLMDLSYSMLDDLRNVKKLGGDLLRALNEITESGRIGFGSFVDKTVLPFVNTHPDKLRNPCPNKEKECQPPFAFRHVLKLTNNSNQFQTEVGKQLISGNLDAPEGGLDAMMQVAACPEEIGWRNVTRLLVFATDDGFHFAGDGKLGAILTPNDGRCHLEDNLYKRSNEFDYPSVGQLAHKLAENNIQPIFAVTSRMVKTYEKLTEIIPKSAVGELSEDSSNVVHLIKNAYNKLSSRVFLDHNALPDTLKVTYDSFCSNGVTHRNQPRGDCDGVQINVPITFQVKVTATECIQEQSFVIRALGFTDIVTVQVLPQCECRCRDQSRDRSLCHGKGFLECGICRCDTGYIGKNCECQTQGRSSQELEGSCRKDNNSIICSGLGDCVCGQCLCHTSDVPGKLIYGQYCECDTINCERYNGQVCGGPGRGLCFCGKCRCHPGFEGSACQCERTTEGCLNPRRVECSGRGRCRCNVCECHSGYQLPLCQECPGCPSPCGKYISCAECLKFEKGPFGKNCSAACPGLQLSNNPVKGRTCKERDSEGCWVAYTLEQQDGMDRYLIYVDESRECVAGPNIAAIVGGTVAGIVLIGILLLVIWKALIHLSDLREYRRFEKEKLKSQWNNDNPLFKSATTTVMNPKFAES
# Mac1 fbg inh = inhibitors of human CD11b/CD18 binding to fibrinogen; P05107+P11215; K562 CD11b/CD18 adhesion to fibrinogen, ATPlite luminescence; Mn2+ added to activate the integrin; inhibition, % at 10 µM; 0.54% of 93,000 active; AID 1497;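 active = primary inhibition of 50% or more at 10 µM, then 40% or more on retest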
# DAT uptake mod = modulates human dopamine transporter uptake under cocaine. Q01959. LLC-PK1 hDAT cells, [14C]-dopamine uptake with cocaine IC80; actives deviate in either direction. B-score at 10 µM. 1.3% of 110,000 active. AID 449768;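 active = Z score or B-score, a plate-position-corrected score, falls beyond the plate's 99.7% confidence bounds, in either direction; inactive = both scores lie inside the 99.7% bounds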
# Hits are given with their value; - = inactive; . = no result shown. This excerpt belongs to a sample that is enriched for hits.
SMILES,Pyk2 oligo antag,D1 allo mod,FAK blocker,CD11b adhes enh,Mac1 fbg inh,DAT uptake mod
CCOC(=O)c1c(-c2ccccc2)nnn1-c1nc(OCC)nc(N2CCCCC2)n1,-,-,.,-,-,1.81
CCn1c(SCC(=O)Nc2nc3c(s2)CCCC3)nnc1-c1ccccc1,-,-,-,-,-,3.68
C=CCSc1nnc(NC(=O)c2cccc(S(=O)(=O)N3CCOCC3)c2)s1,-,-,-,-,-,-
COC(=O)c1ccc(CSc2nc3ccccc3c(=O)n2-c2ccc(OC)c(OC)c2)o1,-,-,-,-,-,3.5
O=C(Nc1nnc(C(F)(F)F)s1)C1COc2ccccc2O1 (configuration not stated),-,.,-,-,84,-
COc1ccc(-c2cn[nH]c2N)cc1,-,.,-,-,-,-
COc1ccc(-c2csc(NC(C)c3nc4cc(C(=O)NCCCO)ccc4n3Cc3ccc(C)cc3)n2)cc1 (configuration not stated),.,.,.,.,.,-
COc1ccc(OC)c(NC(=O)Cn2cccc2)c1,-,-,-,.,.,-
COc1ccccc1-c1nnc(NC(=O)c2ccc(S(=O)(=O)N(C)Cc3ccccc3)cc2)o1,.,-,-,.,.,-8.6
COCCCNC(=O)c1sc2ncnc(N3CCc4ccccc4C3)c2c1C,-,.,22.9,.,.,-
CC(C)c1ccc(NC(=O)c2csnn2)cc1,-,-4.45,-,-,-,-
CCOc1cc(N2CCOCC2)c(OCC)cc1NS(=O)(=O)c1ccc(Cl)s1,-,-,-,-,-,-
CCOc1ccc(NC(=O)c2ccco2)cc1,-,-4.8,-,-,-,-
COc1ccc(-n2c(C)cc(C(=O)CN3C(=O)c4ccccc4C3=O)c2C)cc1,.,.,.,-,-,.
CCCc1ccc(Oc2cn[nH]c2-c2ccc(O)cc2O)cc1,-,-4.9,-,-,-,-
C=CCn1cc(C(=O)NCCOC)c(=O)c2cc(S(=O)(=O)N(CC)CC)ccc21,-,-,-,-,-,-
O=C(O)c1cc2nc3c(c(C(F)(F)F)n2n1)CCc1ccccc1-3,-,-4.5,-,-,-,-
COC(=O)CSC1=C(C#N)C(c2ccc3c(c2)OCO3)C2=C(CCCC2=O)N1 (configuration not stated),-,.,-,-,-,-
Cc1ccc(Cc2c(C)nc3nc(SCC(=O)NCc4ccco4)nn3c2C)cc1,-,-,-,-,-,-
N#Cc1ccc(Cl)cc1NC(=O)COC(=O)c1ccc(S(=O)(=O)N2CCCC2)cc1,-,.,-,-,-,-
Cc1ccc(OCC(=O)NN=C2c3ccccc3-c3ccccc32)cc1,-,.,-,-,-,-
CC(NC(=O)Cn1c(=O)[nH]c2ccsc2c1=O)C12CC3CC(CC(C3)C1)C2 (configuration not stated),-,.,-,-,-,-
Cc1[nH]c2ccccc2c1C(=O)CSc1nc2ccccc2c(=O)n1CCCN1CCOCC1,-,.,-,-,-,-
CCCCN(C)C(=O)CCC(=O)Nc1ccc2nc(N3CCOCC3)cc(C)c2c1,-,-,-,-,-,-
O=C(NCCc1ccc(Cl)cc1)C1CCN(S(=O)(=O)c2cccc3nonc23)CC1,-,-,-,-,-,-2.2
SMILES,Pyk2 oligo antag,D1 allo mod,FAK blocker,CD11b adhes enh,Mac1 fbg inh,DAT uptake mod
COCCNc1nc2sc3c(c2c(=O)n1Cc1ccco1)CCCCC3,.,.,.,-,-,.
CCOC(=O)C1=C(C)Nc2ccc(C)cc2S1,-,.,-,-,-,-
CCCCNC(=O)C1CCCN1C(=O)NC1CCCCC1 (configuration not stated),-,.,-,.,.,-7.87
Cc1cc(C)c(C(=O)C2OC(=O)C(C)(C)C(=O)C2(C)C)c(C)c1 (configuration not stated),-,.,-,-,-,-
C/C=C/C(=O)OCC(=O)Nc1cc(-c2cc(C)c(C)cc2C)nn1-c1ccccc1,.,.,.,-,-,.
O=C(O[C@@H]1OC2COC(=O)c3cc(O)c(O)c(O)c3-c3c(cc(O)c(O)c3O)C(=O)O[C@@H]([C@H]1O)[C@@H]2O)c1cc(O)c(O)c(O)c1,.,.,.,.,.,-
c1ccc(CNn2c(N3CCOCC3)nc3ccccc32)cc1,-,-3.3,-,-,-,-
COCCNC(=O)CNC(=O)c1nn(-c2ccc(OC)c(Cl)c2)c(=O)c2ccccc12,-,.,-,.,.,-6.8
COc1ccc2c(c1)CC/C(=C\Nc1ccc3c(c1)OCO3)C2=O,-,.,-,-,-,-
Cc1ccc2c(COC(=O)C3=COCCO3)cc(=O)oc2c1,-,-4.83,-,-,-,-
CCN(CC)c1ccc(/C=C(/C#N)c2nc3ccccc3[nH]2)c(OC(C)C)c1,-3.44,.,-,.,.,-
CCN1C(=S)SC(=O)C1=C1C=C(C)N(CCOC)C(C)=C1,.,-4,.,-,-,.
CCOC(=O)N1CCC(NC(=O)C2CCCN(Cc3nc(-c4cccc(Cl)c4)oc3C)C2)CC1 (configuration not stated),.,-,-,-,59.6,-
COc1ccc(-c2nnc(SCC(=O)N3CCCC3)o2)cc1OC,.,-,-,.,.,-
Cc1ccccc1-c1nc(-c2cccnc2)no1,-,-,-,-,-,-
CCN1CCN(c2cc(C)c3cc(NC(=O)Cc4ccc(OC)c(OC)c4)ccc3n2)CC1,.,-,.,-,-,3.1
C=C(C)COc1ccc(-c2[nH]ncc2Oc2ccccc2OCC)c(O)c1,-,-,-,-,-,-
CN(C(=O)CCN1C(=O)C(C)(C)Nc2ccccc21)c1ccccc1,-,-,-,-,-,-
Cc1ccnc(SCC(=O)Nc2c(C)n(C)n(-c3ccccc3)c2=O)n1,-,.,-,-,-,-
CCOC(=O)C/C(C)=N/NC(=O)C1CC1(c1ccccc1)c1ccccc1 (configuration not stated),.,.,.,-,-,.
Cc1ccc(-n2c(SCC(N)=O)nc3c([nH]c4ccccc43)c2=O)cc1,.,-4.1,.,-,-,-
COc1ccc(CC(=O)NCc2ccc3c(c2)OCO3)cc1,-,.,-,-,-,-
CC(C(=O)N(C1CC1)C1(C(=O)Nc2ccccc2)CCCC1)N1C(=O)c2ccccc2C1=O (configuration not stated),-,-,.,-,-,-
CN(Cc1ccccc1)S(=O)(=O)c1ccc(C(=O)Nc2nnc(C3CC3)o2)cc1,-,-,-,-,-,-
Cc1ccc(NC(=O)c2ccccc2F)nc1,-,-3,-,-,-,-
COc1ccc(C2=NN(C(C#N)c3ccc(OC)cc3)C(c3ccccc3)C2)cc1 (configuration not stated),-,.,.,.,.,.
COC(=O)c1oc2ccccc2c1NC(=O)CN1CCCC1,-,13.3,.,-,-,-
CCc1nnc(NC(=O)c2ccc3c(c2)C(=O)N(CC)C3=O)s1,-,.,-,.,.,-
COc1ccc(-n2c(NC(=O)c3ccc(Br)o3)c(C#N)c3nc4ccccc4nc32)cc1,.,.,-,-,90,.
Cn1c(Cn2c(=O)sc3ccccc32)nnc1SCC(=O)NCc1ccccc1Cl,.,-,.,.,.,.

# Bioassay records deposited in PubChem by several laboratories.
